Records with an inconclusive call do not appear. A number with no mark means an inactive call. The source made the active and inactive calls. Calls follow the shape of the dose curve; as a rule, active = well fitted cell-killing curve with a large enough effect; inconclusive = small, poorly fitted or top-dose-only effect; inactive = flat fitted curve, though single readings scatter.
test: Cell Viability - N2a (AID 540); details: N2a mouse neuroblastoma cell viability; activity change, negative = cytotoxicity: at 92.2 µM (top of the series); also: nearly all actives have a fitted effect of over 45% in size;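 as to activity change, negative = cytotoxicity: plate controls were DMSO alone for no effect and tamoxifen control for full effect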
Description: NIH Chemical Genomics Center [NCGC]
NIH Molecular Libraries Screening Centers Network [MLSCN]
National Institutes of Environmental Health Sciences [NIEHS]
National Toxicology Program [NTP]
We have developed a 1536-well cell-based assay for quantitative high throughput screening (qHTS) against a number of cell lines to determine in vitro cytotoxicity of small molecules. This particular assay uses the N2a cell line which is derived from mouse neuroblastoma.
NCGC Assay Protocol Summary:
The CellTiter-Glo luminescent cell viability assay (Promega) is a homogeneous method to measure the number of viable cells in culture. The end point readout of this assay is based on quantitation of intracellular ATP, an indicator of metabolic activity, using the luciferase reaction. Luciferase catalyzes the oxidation of beetle Luciferin to oxyluciferin and light in the presence of ATP. The luminescent signal is proportional to amount of ATP present.
Using the CellTiter-Glo luminescent cell viability assay, the amount of cellular ATP was measured in the N2a cell line with complete culture medium following compound treatment for 40 hours. The assay was performed in opaque white Kalypsys 1536-well plates. In the screen, tamoxifen and doxorubicin were used as positive controls. Library compounds were measured for their ability to cause acute toxicity in the cell line, as reflected by a decrease in intracellular ATP levels, in a concentration-dependent manner. […] AC50 values were determined from concentration-response data modeled with the standard Hill equation.
qHTS protocol for CellTiter Glo N2a cellular assay
[Step] [Parameter] [Value] [Description]
1. Reagent; 5 uL; 1500 N2a cells/well
2. Time; 5 hr; 37 °C incubation
4. Controls; 23 nL; Tamoxifen 0.34 uM to 100 uM & Doxorubicin 0.02 nM to 100 uM
5. Time; 40 hr; 37 °C incubation
6. Reagent; 5 uL; CellTiter Glo reagent
7. Time; 20 min; Room Temperature
8. Detection; Luminescence; Viewlux plate reader
Keywords: cell viability, cytotoxicity, N2a cell line, luminescence, NTPHTS, NTPHTS_NCGC, NIEHS, EPA, DSSTox, MLSMR, MLSCN, NIH Roadmap, qHTS, NCGC
Potency is read from the fitted curve at half-maximal effect.

| SMILES | activity change, negative = cytotoxicity | Potency |
| --- | --- | --- |
| Nc1ccc2cc3ccccc3cc2c1 | 5.41% |  |
| CO[C@H]1/C=C/O[C@@]2(C)Oc3c(C)c(O)c4c(O)c(c5c(c4c3C2=O)NC2(CCN(CC(C)C)CC2)N=5)=NC(=O)/C(C)=C\C=C\[C@H](C)[C@H](O)[C@@H](C)[C@@H](O)[C@@H](C)[C@H](OC(C)=O)[C@@H]1C | -15.7% |  |
| O=C1OC(O)C(C(Cl)Cl)=C1Cl (stereo not drawn) | -101% (active) |  |
| O=C(/C=C/c1ccc(O)c(O)c1)OC1C[C@](O)(C(=O)O)C[C@@H](O)[C@H]1O (stereo partly drawn) |  | inactive |
| CC(=O)Nc1ccc(C(=O)CCl)cc1 |  | 25.1 µM (active) |
| Cc1cc(O)c(C(C)(C)C)cc1Sc1cc(C(C)(C)C)c(O)cc1C |  | 12.6 µM (active) |
| CCC(C)Nc1ccc(NC(C)CC)cc1 (stereo not drawn) |  | 15.8 µM (active) |
| O=[N+]([O-])c1cc([N+](=O)[O-])c2ccc(S(=O)(=O)O)cc2c1O | 17.9% |  |
| CN(C)c1ccc(C2(c3ccc(N(C)C)cc3)OC(=O)c3cc(N(C)C)ccc32)cc1 | -19.9% |  |
| CC/C(=C(\c1ccccc1)c1ccc(OCCN(C)C)cc1)c1ccc(O)cc1 |  | 31.6 µM (active) |
| C=CC(=O)OCCOCCOC(=O)C=C | -114% (active) |  |
| c1ccc2c(c1)-c1cccc3c1c-2cc1ccccc13 | -13.6% |  |
| O=C1OC2(c3cc(Br)c(O)c(Br)c3Oc3c2cc(Br)c(O)c3Br)c2c(Cl)c(Cl)c(Cl)c(Cl)c21 |  | 3.98 µM (active) |
| CN1[C@H]2CC(OC(=O)[C@H](CO)c3ccccc3)C[C@H]1[C@H]1O[C@H]12 (stereo partly drawn) |  | inactive |
| O=C(OCC(COC(=O)c1ccccc1)(COC(=O)c1ccccc1)COC(=O)c1ccccc1)c1ccccc1 | -4.51% |  |
| Cc1cc(Nc2ccc(O)cc2)ccc1N | -119% (active) |  |
| CCCCCCCC[N+](CCCCCCCC)(CCCCCCCC)CCCCCCCC |  | 3.16 µM (active) |
| O=Cc1ccc(Cl)c(Cl)c1 | 1.53% |  |
| Oc1ccc2cc(SSc3ccc4cc(O)ccc4c3)ccc2c1 | -111% (active) |  |
| C=C(C)c1ccccc1 | -0.982% |  |
| c1cc(OCC2CO2)cc(OCC2CO2)c1 (stereo not drawn) |  | 31.6 µM (active) |
| c1ccc2c(c1)ccc1cc3c(ccc4ccccc43)cc12 | -11.5% |  |
| CNc1ccc(O)cc1 |  | 31.6 µM (active) |
| O=C=Nc1ccc(Cc2ccc(N=C=O)cc2)cc1 | 2.06% |  |
| CCCCCC/C(C=O)=C\c1ccccc1 | -0.652% |  |
| C=CC(=O)OCC(CO)(COC(=O)C=C)COC(=O)C=C |  | 15.8 µM (active) |
| Cc1cccc(O)c1C | -3.99% |  |
| C/C=C1\C(=O)C[C@H]2[C@@H]3CCC4=CC(=O)CC[C@]4(C)[C@H]3CC[C@]12C | -114% (active) |  |

Reference: PubChem BioAssay (NCATS)
